Experimental data published in the supplement of paper PMC10849652.
The full data set covers some 7,900 targets. This sample favours those with a hit. About 0.6% of all pairs of compound and target were hits.

What was measured:
Test in all cases: log2 fold change, soluble protein after heating vs DMSO (PISA); higher = thermal stabilisation; K562 cells, 10 uM, 30 min; active = over 0.2 and 3.5 SD of the protein, either way, in both replicates (recomputed)
bafetinib = compound: Cc1ccc(NC(=O)c2ccc(CN3CC[C@H](N(C)C)C3)c(C(F)(F)F)c2)cc1Nc1nccc(-c2cncnc2)n1 [bafetinib]
Summary of the method: (§1)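 K562 cells (2×10^6 cells/mL) were treated with 10 μM compound for 30 min, and aliquots were heated for 3 min over 48°C-58°C. Pooled aliquots were extracted in PBS with 0.5% NP-40 at 4°C, and the supernatant after 21,000xg for 90 min was measured by TMTpro 16plex LC-MS/MS with channel sums equalised. Reported thermal stability, relative to control samples and from duplicates, is a log2 fold change.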

[1] = compound: Cc1cccc(CC(=O)N2CCc3c2ccc(-c2cn(C)c4ncnc(N)c24)c3F)n1
Summary of the method: as §1

nilotinib = compound: Cc1cn(-c2cc(NC(=O)c3ccc(C)c(Nc4nccc(-c5cccnc5)n4)c3)cc(C(F)(F)F)c2)cn1 [nilotinib]
Summary of the method: as §1

[2] = compound: Cc1nc(Nc2n[nH]c3c2CN(C(=O)N[C@H](CN(C)C)c2ccccc2)C3(C)C)c2sccc2n1
Summary of the method: as §1

dasatinib = compound: Cc1nc(Nc2ncc(C(=O)Nc3c(C)cccc3Cl)s2)cc(N2CCN(CCO)CC2)n1 [dasatinib]
Summary of the method: as §1

[3] = compound: Cc1ncc(-c2ccnc(Nc3ccc(S(C)(=O)=O)cc3)n2)n1C(C)C
Summary of the method: as §1

[4] = compound: Cn1cc(-c2ccc3c(c2)CCN3C(=O)Cc2cccc(C(F)(F)F)c2)c2c(N)ncnc21
Summary of the method: as §1

[5] = compound: Cn1cc(-c2ccc3nnc(C(F)(F)c4ccc5ncccc5c4)n3n2)cn1
Summary of the method: as §1

tipifarnib = compound: Cn1cncc1[C@@](N)(c1ccc(Cl)cc1)c1ccc2c(c1)c(-c1cccc(Cl)c1)cc(=O)n2C [tipifarnib]
Summary of the method: as §1

mubritinib = compound: FC(F)(F)c1ccc(/C=C/c2nc(COc3ccc(CCCCn4ccnn4)cc3)co2)cc1 [mubritinib]
Summary of the method: as §1

[6] = compound: NC(=O)Nc1cc(-c2cccc(F)c2)sc1C(=O)N[C@H]1CCCNC1
Summary of the method: as §1

[7] = compound: NC(=O)c1cnc(N[C@@H]2CCCC[C@@H]2N)nc1Nc1cccc(-n2nccn2)c1
Summary of the method: as §1

[8] = compound: NC1(c2ccc(-c3nc4ccn5c(=O)[nH]nc5c4cc3-c3ccccc3)cc2)CCC1
Summary of the method: as §1

[9] = compound: NCC(=O)Nc1ccc(-n2nc(C(F)(F)F)cc2-c2ccc3c(ccc4ccccc43)c2)cc1
Summary of the method: as §1

entinostat = compound: Nc1ccccc1NC(=O)c1ccc(CNC(=O)OCc2cccnc2)cc1 [entinostat]
Summary of the method: as §1

vorinostat = compound: O=C(CCCCCCC(=O)Nc1ccccc1)NO [vorinostat]
Summary of the method: as §1

citarinostat = compound: O=C(CCCCCCNC(=O)c1cnc(N(c2ccccc2)c2ccccc2Cl)nc1)NO [citarinostat]
Summary of the method: as §1

silmitasertib = compound: O=C(O)c1ccc2c(c1)nc(Nc1cccc(Cl)c1)c1ccncc12 [silmitasertib]
Summary of the method: as §1

[10] = compound: O=C1NC(=O)C(c2cnc3ccccn23)=C1c1cn2c3c(cc(F)cc13)CN(C(=O)N1CCCCC1)CC2
Summary of the method: as §1

[11] = compound: c1cc(OCCN2CCCCC2)cc(-c2n[nH]c3ccc(-c4nnc[nH]4)cc23)c1
Summary of the method: as §1

Measured: log2 fold change

VPS33B (UniProt Q9H267)
Sequence of UniProt Q9H267 (Q9H267 whole entry, looked up): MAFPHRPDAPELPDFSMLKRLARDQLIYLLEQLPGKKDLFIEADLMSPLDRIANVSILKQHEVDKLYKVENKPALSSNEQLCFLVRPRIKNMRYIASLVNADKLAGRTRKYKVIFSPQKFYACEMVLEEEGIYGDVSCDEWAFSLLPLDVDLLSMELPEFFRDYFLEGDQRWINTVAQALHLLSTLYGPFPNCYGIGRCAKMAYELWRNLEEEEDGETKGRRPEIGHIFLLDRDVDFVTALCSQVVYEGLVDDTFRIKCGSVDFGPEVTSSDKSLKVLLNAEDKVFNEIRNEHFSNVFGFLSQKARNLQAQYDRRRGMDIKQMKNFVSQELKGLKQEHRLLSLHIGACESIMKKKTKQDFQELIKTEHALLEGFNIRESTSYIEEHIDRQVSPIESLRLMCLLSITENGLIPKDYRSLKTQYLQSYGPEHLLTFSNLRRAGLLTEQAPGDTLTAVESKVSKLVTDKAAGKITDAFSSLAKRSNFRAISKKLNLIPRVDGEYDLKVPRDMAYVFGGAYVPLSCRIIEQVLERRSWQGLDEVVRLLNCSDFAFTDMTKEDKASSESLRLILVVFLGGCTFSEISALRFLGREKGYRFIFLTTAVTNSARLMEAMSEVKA
inactive: bafetinib 0.01 | [1] 0.04 | nilotinib -0.056 | [2] -0.158 | dasatinib -0.209 | [3] 0.099 | [4] 0.017 | [5] -0.069 | tipifarnib -0.107 | mubritinib 0.054 | [6] -0.013 | [7] -0.154 | [8] -0.118 | [9] -0.018 | entinostat 0.094 | vorinostat 0.072 | citarinostat 0.076 | silmitasertib -0.011 | [10] 0.017 | [11] -0.057

TMEM120A (UniProt Q9BXJ8)
Sequence of UniProt Q9BXJ8 (Q9BXJ8 whole entry, looked up): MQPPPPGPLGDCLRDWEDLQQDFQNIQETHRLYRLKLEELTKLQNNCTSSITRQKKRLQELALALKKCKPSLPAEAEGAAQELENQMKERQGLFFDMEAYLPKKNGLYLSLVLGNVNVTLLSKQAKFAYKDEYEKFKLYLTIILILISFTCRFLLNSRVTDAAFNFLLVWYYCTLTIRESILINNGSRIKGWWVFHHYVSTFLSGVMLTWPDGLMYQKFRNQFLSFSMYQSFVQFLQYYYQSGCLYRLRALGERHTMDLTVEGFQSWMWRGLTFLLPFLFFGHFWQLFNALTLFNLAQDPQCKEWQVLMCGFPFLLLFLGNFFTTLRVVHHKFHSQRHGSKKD
active: bafetinib 0.454
inactive: [1] -0.054 | nilotinib -0.009 | [2] -0.038 | dasatinib 0.046 | [3] -0.09 | [4] 0.053 | [5] 0.057 | tipifarnib 0.011 | mubritinib 0.048 | [6] 0.229 | [7] 0.089 | [8] 0.058 | [9] 0.091 | entinostat 0.002 | vorinostat 0.1 | citarinostat 0.252 | silmitasertib -0.124 | [10] 0.185 | [11] 0.082

TRIM28 (UniProt Q13263)
Sequence of UniProt Q13263 (Q13263 whole entry, looked up): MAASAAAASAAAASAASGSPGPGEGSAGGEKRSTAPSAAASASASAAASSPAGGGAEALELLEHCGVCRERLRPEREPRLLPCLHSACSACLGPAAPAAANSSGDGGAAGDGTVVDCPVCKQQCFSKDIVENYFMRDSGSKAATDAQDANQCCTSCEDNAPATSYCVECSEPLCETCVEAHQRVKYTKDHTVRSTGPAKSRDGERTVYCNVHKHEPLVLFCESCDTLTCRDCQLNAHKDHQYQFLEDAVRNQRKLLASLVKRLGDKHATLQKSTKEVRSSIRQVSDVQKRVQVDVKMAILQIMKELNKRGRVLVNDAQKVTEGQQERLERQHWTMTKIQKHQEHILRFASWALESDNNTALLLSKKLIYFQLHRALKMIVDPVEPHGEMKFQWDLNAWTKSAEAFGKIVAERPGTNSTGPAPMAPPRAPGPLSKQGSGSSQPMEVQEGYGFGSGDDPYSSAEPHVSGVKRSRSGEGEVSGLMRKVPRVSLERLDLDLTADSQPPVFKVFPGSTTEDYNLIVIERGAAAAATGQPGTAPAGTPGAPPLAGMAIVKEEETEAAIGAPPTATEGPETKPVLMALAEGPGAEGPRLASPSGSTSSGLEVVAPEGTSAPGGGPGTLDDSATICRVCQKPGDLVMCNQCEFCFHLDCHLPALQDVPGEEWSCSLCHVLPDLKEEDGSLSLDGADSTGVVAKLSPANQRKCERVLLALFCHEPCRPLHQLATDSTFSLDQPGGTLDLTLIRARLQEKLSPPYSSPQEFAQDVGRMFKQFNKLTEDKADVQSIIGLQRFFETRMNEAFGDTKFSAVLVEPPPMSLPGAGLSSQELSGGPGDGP
inactive: bafetinib 0.005 | [1] 0.011 | nilotinib -0.013 | [2] -0.035 | dasatinib -0.014 | [3] 0.013 | [4] -0.02 | [5] 0.004 | tipifarnib -0.035 | mubritinib 0.009 | [6] -0.006 | [7] -0.008 | [8] -0.038 | [9] -0.007 | entinostat 0.038 | vorinostat 0.032 | citarinostat 0.036 | silmitasertib 0.036 | [10] -0.048 | [11] -0.009

TMEM223 (UniProt A0PJW6)
Sequence of UniProt A0PJW6 (A0PJW6 whole entry, looked up): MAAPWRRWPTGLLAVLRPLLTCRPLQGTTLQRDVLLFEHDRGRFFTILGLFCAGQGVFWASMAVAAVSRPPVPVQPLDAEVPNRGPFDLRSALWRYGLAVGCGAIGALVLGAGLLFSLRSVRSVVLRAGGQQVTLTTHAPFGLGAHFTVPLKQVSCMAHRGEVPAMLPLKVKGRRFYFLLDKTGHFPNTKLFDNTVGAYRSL
inactive: bafetinib -0.156 | [1] -0.005 | nilotinib 0.032 | [2] 0.033 | dasatinib -0.052 | [3] -0.079 | [4] -0.025 | [5] 0.038 | tipifarnib 0.013 | mubritinib 0.044 | [6] -0.087 | [7] -0.14 | [8] -0.1 | [9] 0.071 | entinostat -0.02 | vorinostat 0.096 | citarinostat -0.031 | silmitasertib 0.019 | [10] 0.05 | [11] -0.036

TMEM63B (UniProt Q5T3F8)
Sequence of UniProt Q5T3F8 (Q5T3F8 whole entry, looked up): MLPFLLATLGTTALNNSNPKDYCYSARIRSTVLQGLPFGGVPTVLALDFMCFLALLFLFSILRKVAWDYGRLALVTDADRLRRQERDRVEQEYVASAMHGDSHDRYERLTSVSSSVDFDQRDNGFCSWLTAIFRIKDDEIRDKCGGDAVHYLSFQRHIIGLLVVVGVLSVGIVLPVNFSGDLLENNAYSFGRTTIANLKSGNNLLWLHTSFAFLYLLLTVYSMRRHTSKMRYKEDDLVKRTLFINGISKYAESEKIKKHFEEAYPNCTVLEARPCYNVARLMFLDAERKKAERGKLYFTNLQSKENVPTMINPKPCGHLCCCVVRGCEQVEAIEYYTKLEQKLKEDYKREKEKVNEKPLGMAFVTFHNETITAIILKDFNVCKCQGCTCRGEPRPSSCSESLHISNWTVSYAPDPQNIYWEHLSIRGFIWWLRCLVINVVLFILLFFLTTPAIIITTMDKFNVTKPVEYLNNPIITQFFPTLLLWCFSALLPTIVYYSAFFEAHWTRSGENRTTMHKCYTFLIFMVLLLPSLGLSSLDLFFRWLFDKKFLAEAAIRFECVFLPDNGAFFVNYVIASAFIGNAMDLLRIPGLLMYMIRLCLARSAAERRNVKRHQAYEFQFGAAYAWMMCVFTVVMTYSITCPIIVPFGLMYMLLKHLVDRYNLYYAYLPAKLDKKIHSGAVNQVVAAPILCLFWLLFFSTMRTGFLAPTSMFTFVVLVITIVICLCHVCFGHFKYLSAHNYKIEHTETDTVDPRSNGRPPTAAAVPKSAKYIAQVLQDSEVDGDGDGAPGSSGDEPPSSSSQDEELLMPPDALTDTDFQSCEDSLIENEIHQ
inactive: bafetinib 0.013 | [1] 0.002 | nilotinib -0.008 | [2] -0.021 | dasatinib 0.026 | [3] -0.061 | [4] 0.006 | [5] 0.004 | tipifarnib 0.008 | mubritinib 0.047 | [6] 0.069 | [7] 0.059 | [8] -0.153 | [9] 0.052 | entinostat 0.07 | vorinostat -0.008 | citarinostat -0.024 | silmitasertib 0.001 | [10] -0.037 | [11] -0.021

XPO1 (UniProt O14980)
inactive: bafetinib -0.003 | [1] 0.042 | nilotinib -0.114 | [2] -0.037 | dasatinib -0.154 | [3] 0.001 | [4] 0.005 | [5] -0.008 | tipifarnib -0.159 | mubritinib 0.042 | [6] 0.034 | [7] -0.056 | [9] -0.026 | entinostat 0.082 | vorinostat 0.052 | citarinostat 0.092 | silmitasertib 0.025 | [10] 0.009 | [11] -0.054
active: [8] -0.249

TOE1 (UniProt Q96GM8)
inactive: bafetinib 0.301 | [1] 0.033 | nilotinib 0.152 | [2] 0.178 | dasatinib 0.097 | [3] 0.017 | [4] -0.113 | [5] -0.072 | tipifarnib -0.036 | mubritinib 0.111 | [6] 0.09 | [7] -0.011 | [8] 0.104 | [9] -0.01 | entinostat -0.038 | vorinostat -0.047 | citarinostat 0.011 | silmitasertib 0.026 | [10] 0.122 | [11] -0.18

WASH2P (UniProt Q6VEQ5)
Sequence of UniProt Q6VEQ5 (Q6VEQ5 whole entry, looked up): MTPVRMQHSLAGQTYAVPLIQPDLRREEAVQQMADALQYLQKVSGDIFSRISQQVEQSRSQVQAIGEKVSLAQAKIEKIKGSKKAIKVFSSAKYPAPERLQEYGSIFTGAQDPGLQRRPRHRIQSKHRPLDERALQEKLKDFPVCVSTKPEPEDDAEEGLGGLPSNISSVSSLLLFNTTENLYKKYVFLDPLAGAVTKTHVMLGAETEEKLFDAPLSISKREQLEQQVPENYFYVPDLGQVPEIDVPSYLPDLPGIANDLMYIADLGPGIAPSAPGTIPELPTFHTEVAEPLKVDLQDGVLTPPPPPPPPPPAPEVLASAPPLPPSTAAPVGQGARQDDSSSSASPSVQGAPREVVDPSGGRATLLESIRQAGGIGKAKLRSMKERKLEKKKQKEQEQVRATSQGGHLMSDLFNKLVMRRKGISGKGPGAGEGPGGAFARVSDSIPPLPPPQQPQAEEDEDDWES
inactive: bafetinib -0.06 | [1] 0.017 | nilotinib -0.069 | [2] -0.019 | dasatinib 0.03 | [3] 0.01 | [4] -0.008 | [5] 0.011 | tipifarnib 0.043 | mubritinib 0.06 | [6] 0.067 | [7] -0.088 | [9] 0.02 | entinostat 0.028 | vorinostat -0.016 | citarinostat 0.029 | silmitasertib 0.06 | [10] 0.092 | [11] -0.045
active: [8] -0.314

TYW1 (UniProt Q9NV66)
Sequence of UniProt Q9NV66 (Q9NV66 whole entry, looked up): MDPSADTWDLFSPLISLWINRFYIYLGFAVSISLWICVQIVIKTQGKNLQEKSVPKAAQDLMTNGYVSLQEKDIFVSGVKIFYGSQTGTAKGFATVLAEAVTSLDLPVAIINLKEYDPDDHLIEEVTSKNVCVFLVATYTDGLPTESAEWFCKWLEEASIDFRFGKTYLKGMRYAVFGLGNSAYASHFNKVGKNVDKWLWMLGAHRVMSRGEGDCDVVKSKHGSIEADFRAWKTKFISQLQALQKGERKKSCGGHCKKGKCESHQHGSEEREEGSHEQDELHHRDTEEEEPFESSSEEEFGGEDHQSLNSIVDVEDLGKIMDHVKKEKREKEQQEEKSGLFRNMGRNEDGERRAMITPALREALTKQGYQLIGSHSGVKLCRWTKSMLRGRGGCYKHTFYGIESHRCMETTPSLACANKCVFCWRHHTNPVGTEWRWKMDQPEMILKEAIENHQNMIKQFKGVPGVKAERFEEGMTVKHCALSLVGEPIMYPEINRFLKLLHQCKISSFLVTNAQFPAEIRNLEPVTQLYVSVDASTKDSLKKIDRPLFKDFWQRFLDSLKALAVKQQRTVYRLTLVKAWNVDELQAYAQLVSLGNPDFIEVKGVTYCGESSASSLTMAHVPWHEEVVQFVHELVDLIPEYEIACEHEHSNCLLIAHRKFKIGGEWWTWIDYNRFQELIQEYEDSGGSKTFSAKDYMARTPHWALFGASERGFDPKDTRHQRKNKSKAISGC
inactive: bafetinib -0.003 | [1] 0.033 | nilotinib -0.107 | [2] -0.005 | dasatinib 0.015 | [3] 0.04 | [4] -0.001 | [5] -0.085 | tipifarnib -0.041 | mubritinib -0.075 | [6] -0.022 | [7] 0.05 | [8] 0.004 | [9] 0.013 | entinostat 0.028 | vorinostat -0.056 | citarinostat 0.053 | silmitasertib 0.039 | [10] -0.141 | [11] -0.007

TRIP10 (UniProt Q15642)
Sequence of UniProt Q15642 (Q15642 whole entry, looked up): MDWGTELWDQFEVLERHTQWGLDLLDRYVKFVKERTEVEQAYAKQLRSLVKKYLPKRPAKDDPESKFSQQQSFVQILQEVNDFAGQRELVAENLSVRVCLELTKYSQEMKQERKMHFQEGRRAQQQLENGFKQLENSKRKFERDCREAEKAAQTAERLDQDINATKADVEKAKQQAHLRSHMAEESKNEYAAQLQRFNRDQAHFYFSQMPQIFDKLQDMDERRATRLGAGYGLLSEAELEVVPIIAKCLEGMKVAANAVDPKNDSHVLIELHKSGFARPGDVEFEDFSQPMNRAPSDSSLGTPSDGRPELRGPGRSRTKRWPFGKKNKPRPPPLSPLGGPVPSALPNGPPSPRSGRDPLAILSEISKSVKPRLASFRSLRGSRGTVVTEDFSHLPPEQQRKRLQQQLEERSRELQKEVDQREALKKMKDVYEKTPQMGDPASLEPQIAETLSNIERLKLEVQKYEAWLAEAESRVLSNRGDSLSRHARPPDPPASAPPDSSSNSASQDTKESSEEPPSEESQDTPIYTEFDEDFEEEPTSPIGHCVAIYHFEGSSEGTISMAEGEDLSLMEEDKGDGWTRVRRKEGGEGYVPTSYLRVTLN
inactive: bafetinib -0.042 | [1] 0.05 | nilotinib 0.098 | [2] -0.017 | dasatinib -0.06 | [3] -0.021 | [4] 0.045 | [5] 0.024 | tipifarnib -0.01 | mubritinib 0.048 | [6] -0.003 | [7] -0.055 | [8] -0.129 | [9] -0.011 | entinostat 0.019 | vorinostat -0.063 | citarinostat 0 | silmitasertib 0.046 | [10] -0.207 | [11] -0.014

WDR47 (UniProt O94967)
inactive: bafetinib 0.042 | [1] 0.004 | nilotinib 0.02 | [2] -0.046 | dasatinib -0.036 | [3] 0.067 | [4] 0.002 | [5] 0.033 | tipifarnib 0.039 | mubritinib -0.147 | [6] 0.072 | [7] -0.023 | [9] -0.065 | entinostat 0.002 | vorinostat -0.014 | citarinostat 0.014 | silmitasertib 0.089 | [10] 0.004 | [11] 0.282
active: [8] -0.224

UXT isoform 2 (UniProt Q9UBK9)
Sequence of UniProt Q9UBK9 (Q9UBK9 whole entry, looked up): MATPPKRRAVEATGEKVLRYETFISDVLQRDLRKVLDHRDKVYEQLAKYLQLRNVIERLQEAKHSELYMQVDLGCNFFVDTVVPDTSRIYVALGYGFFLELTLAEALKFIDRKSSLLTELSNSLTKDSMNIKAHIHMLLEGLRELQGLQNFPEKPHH
inactive: bafetinib 0.016 | [1] 0.036 | nilotinib 0.04 | [2] -0.068 | dasatinib -0.033 | [3] 0.001 | [4] 0.11 | [5] 0.026 | tipifarnib -0.144 | mubritinib 0.014 | [6] -0.041 | [7] -0.067 | [8] -0.108 | [9] -0.011 | entinostat 0.004 | vorinostat 0.047 | citarinostat 0.129 | silmitasertib -0.033 | [10] -0.051 | [11] 0.007

UBAP2L isoform 5 (UniProt Q14157)
inactive: bafetinib -0.044 | [1] -0.02 | nilotinib -0.003 | [2] -0.015 | dasatinib 0.005 | [3] 0.007 | [4] 0.011 | [5] -0.003 | tipifarnib -0.028 | mubritinib 0.024 | [6] 0.017 | [7] -0.004 | [8] -0.013 | [9] 0.001 | entinostat -0.016 | vorinostat -0.016 | citarinostat 0.013 | silmitasertib -0.007 | [10] -0.029 | [11] 0.023

TMEM192 (UniProt Q8IY95)
active: [8] -0.374
inactive: bafetinib -0.148 | [1] -0.083 | nilotinib 0.019 | [2] -0.002 | dasatinib 0.109 | [3] -0.042 | [4] -0.034 | [5] -0.051 | tipifarnib 0.051 | mubritinib -0.032 | [6] 0 | [7] -0.01 | [9] 0.01 | entinostat -0.017 | vorinostat -0.061 | citarinostat -0.02 | silmitasertib 0.037 | [10] 0.03 | [11] -0.005

TPP1 (UniProt O14773)
inactive: [1] 0.007 | nilotinib 0.008 | [2] -0.031 | dasatinib -0.051 | [3] 0.022 | [4] -0.025 | [5] 0 | tipifarnib 0.049 | mubritinib -0.001 | [6] -0.036 | [7] -0.037 | [8] -0.174 | [9] -0.08 | entinostat 0.036 | vorinostat 0.031 | citarinostat 0.035 | silmitasertib -0.036 | [10] -0.014 | [11] -0.091
active: bafetinib -0.48

TRAPPC3 (UniProt O43617)
Sequence of UniProt O43617 (O43617 whole entry, looked up): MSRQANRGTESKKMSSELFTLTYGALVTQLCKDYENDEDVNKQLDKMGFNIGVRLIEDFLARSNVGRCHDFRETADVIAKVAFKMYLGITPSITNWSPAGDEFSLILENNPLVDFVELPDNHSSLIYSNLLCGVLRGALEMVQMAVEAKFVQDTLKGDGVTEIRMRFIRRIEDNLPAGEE
inactive: bafetinib -0.033 | [1] 0.003 | nilotinib -0.007 | [2] -0.023 | dasatinib -0.021 | [3] -0.001 | [4] 0.025 | [5] 0.041 | tipifarnib -0.047 | mubritinib 0.035 | [6] 0.017 | [7] -0.056 | [8] -0.145 | [9] -0.058 | entinostat 0.022 | vorinostat 0.004 | citarinostat 0.038 | silmitasertib 0.032 | [10] 0 | [11] -0.048
